# Hit rate of the full screen: of about 300,000 compounds, about 37,000 (12%) were called active. The list comes from a sample in which actives are over-represented; it also holds similar structures and randomly drawn compounds. A number with no mark means an inactive call. Cut-off read from the data, not from the text of the source: active = max response mostly above about 13% (no sharp cut-off); inactive = mostly below about 14%.
# Test: Cycloheximide Counterscreen for Small Molecule Inhibitors of Shiga Toxin; note: read at 38.3 µM for the half of the compounds with a filed dose; 0% is about no effect
# Details: cell reporter, cycloheximide protein synthesis inhibition counterscreen; stronger effect = higher value
row,Structure (SMILES),max response
1,O=C(NCc1ccccc1Cl)c1csc2c1CCCCC2,-0.0989%
2,COc1ccc(CNC(=O)CN(Cc2ccccc2Cl)C(=O)c2csnn2)cc1,-2.08%
3,Cc1cc(C(=O)NC2CC(C)(C)Cc3c2cnn3-c2ccccc2)n[nH]1 (configuration not stated),3.28%
4,Clc1cccc(Cl)c1OCCOCCNCc1ccccc1,1.5%
5,C/C(=N\OCC(=O)Nc1ccc(Br)cc1)c1cccs1,7.82%
6,CCC(=O)c1cn(CCOc2ccccc2OC)c2ccccc12,3.68%
7,O=C(NCc1ccccc1)C1=C[C@H](C2CC2)C[C@H](OCc2ccc(CO)cc2)O1,-2.61%
8,O=C(Nc1nc2c(F)cc(F)cc2s1)C1COc2ccccc2O1 (configuration not stated),24.7% (active)
9,CCOC(CNC(=O)C(=O)NCC(c1ccco1)N1CCN(c2ccc(OC)cc2)CC1)OCC (configuration not stated),-5.43%
10,CCN(Cc1ccccc1)C(=O)CN1C(=S)NC(C)(C)CC1C (configuration not stated),-3.52%
11,C=CCN1C(=NC(=O)COc2ccccc2)SC2CS(=O)(=O)CC21 (configuration not stated),-13.1%
12,O=C1CCCN1CCCNC(=S)Nc1ccc(F)c(Cl)c1,11.5%
13,O=C(Nc1cccc(Cl)c1)c1cc(S(=O)(=O)N2CCCCC2)c[nH]1,1.01%
14,CCN(CC)c1ccc(/C=N/NC(=O)CNC(=O)c2cccnc2)cc1,-5.38%
15,Cc1ccc2c(c1)N(C(=O)CCC(=O)N1CCc3ccccc3C1)CCO2,13.8%
16,CC1=CC(=C(C#N)c2nc3ccccc3s2)C=C(C)N1c1ccc(F)cc1F,11.6% (active)
17,Cc1ccc(NC(=O)C(=O)NCc2ccco2)c(C)c1,41.1% (active)
18,CN(C(=O)COC(=O)c1nc(Cl)ccc1Cl)C1CCS(=O)(=O)C1 (configuration not stated),-1.17%
19,O=C(Cn1cnc2ccccc21)Nc1ccccc1-c1ccccc1,-3.38%
20,O=S(=O)(c1ccc(Br)cc1)N1CCC(c2nc3ccccc3[nH]2)CC1,-3.07%
21,COc1ccc(C(=O)NC(C)CCc2ccccc2)c(OC)c1 (configuration not stated),25.4% (active)
22,CCCOC(=O)C1=C(C)NC2=C(C(=O)C(C(=O)OC)C(C)C2)C1c1ccc(N(C)C)cc1 (configuration not stated),12.3%
23,COc1ccc(OC)c(Nc2nc3ccccc3n3cnnc23)c1,-2.88%

row,Structure (SMILES),max response
1,COC(=O)CN1C(=O)[C@H]2[C@@H](/C=C/c3ccccc3)N3C(=O)CN(Cc4ccccc4)C(=O)[C@@]3(Cc3ccccc3)[C@H]2C1=O,-3.52%
2,Cc1nnc2sc(-c3ccco3)nn12,-2.36%
3,COc1c(Cl)cc(C(=O)Nc2ccc(Cl)cn2)cc1Cl,11.7%
4,Cc1ccc(NC(=O)c2ccc(S(=O)(=O)NCC3CCCO3)cc2)cc1C (configuration not stated),9.52%
5,Cc1nnc(SCC(=O)Nc2ccc(S(=O)(=O)Nc3ccc(Cl)nn3)cc2)s1,-1.1%
6,Cc1nc2sccn2c(=O)c1S(=O)(=O)NCCc1ccccc1,-3.53%
7,Cc1ccc(Oc2cc(NC(=O)CCCn3nc(C)c([N+](=O)[O-])c3C)cc([N+](=O)[O-])c2)cc1,6.56%
8,CC1CCc2sc3nc(N4CCN(CCO)CC4)n4ncnc4c3c2C1 (configuration not stated),22.8% (active)
9,COc1ccccc1C1=Nc2cccc3cccc(c23)N1,-1.72%
10,O=C(Nc1ccccc1)c1cccnc1Nc1ccccc1,15%
11,COc1ccc(OC)c(NC(=O)CN(Cc2ccc(Cl)cc2)S(C)(=O)=O)c1,-2.07%
12,Cc1cc(CNC(=O)C2CCC(=O)N(CCc3ccc(Cl)cc3)C2)no1 (configuration not stated),0.258%
13,CC(C)=CCN1CCN(Cc2cc3ccccc3[nH]2)CC1CCO (configuration not stated),-3.61%
14,CCn1cc(CN2CCN(CC(C)(C)C)C(CCO)C2)c2ccccc21 (configuration not stated),-2.82%
15,O=C(CSc1ncccn1)N1CCCC1,-5.34%
16,C/C(=N\NC(=O)COc1c(C)cccc1C)c1cccs1,6.57%
17,Cc1cc(F)ccc1N1CCC(N2CCN(C)C(CCO)C2)CC1 (configuration not stated),-1.8%
18,COC(C[C@@H](O)[C@H](C)[C@H](O)COCc1ccccc1)OC,5.98%
19,O=C(NCCc1nnc2ccc(SCC(=O)N3CCOCC3)nn12)c1ccccc1,-4.07%
20,O=C(CCc1ccccc1)NNc1ccc(F)cc1,-0.637%
21,CC(C)(C)OC(=O)N1CCC(C(=O)NNC(=O)c2ccc(Cl)cc2Cl)CC1,1.42%
22,CCc1cccc(CC)c1NC(=S)NCc1ccc2[nH]c(C)cc2c1,-2.68%
23,CCOc1ccc(NC(=O)COc2ccc(S(=O)(=O)N3CCCC3)cc2)cc1,1.08%

row,Structure (SMILES),max response
1,COc1ccc(-c2csc(Cc3nc(O)cs3)n2)cc1,37.4% (active)
2,CCOc1ccc(S(=O)(=O)NCc2ccc3c(c2)OCO3)cc1C,-1.1%
3,O=S(=O)(NCCc1csc(-c2ccccc2)n1)c1cccnc1,19.7% (active)
4,COc1cccc(C(=O)N2CCC(n3nccc3NC(=O)C3CCOC3)CC2)c1 (configuration not stated),2.44%
5,O=C(COc1ccc(S(=O)(=O)N2CCOCC2)cc1Cl)N1CCOCC1,-5.7%
6,CC(NC(=S)Nc1ccccc1)C(c1cccs1)N1CCOCC1 (configuration not stated),-0.819%
7,COCc1cc(=O)[nH]c(SC)n1,-3.39%
8,CCOC(=O)c1cnc2ccc(F)cc2c1Nc1ccc2c(c1)OCCO2,32.3% (active)
9,COC(=O)c1ccc2c(C(C)(C)O)c(C(C)(C)O)[nH]c2c1,14.2% (active)
10,COc1ccc(CCNC(=O)CN2C(=O)CCSc3ccccc32)c(OC)c1,-1.78%
11,CC(C)(C)C1CCC(OC(=O)CCC(=O)Nc2ccccc2)CC1 (configuration not stated),4.12%
12,COC(=O)c1c(C)[nH]c(C(=O)/C=C/c2ccc(Cl)cc2)c1C,30.8% (active)
13,O=C(c1ccc2c(c1)N(Cc1ccc(F)cc1)C(=O)c1ccccc1S2(=O)=O)N1CCN(c2ccccn2)CC1,0.32%
14,Cc1cccc(NC(=O)CCn2c(=O)oc3ccccc32)c1,-4.29%
15,CC(Cc1cccs1)NC(=O)c1cccc(Cl)c1 (configuration not stated),54.9% (active)
16,CCn1cc(C(=O)NCCCN2CCCCCC2)c(=O)c2cc(S(=O)(=O)N3CCc4ccccc4C3)ccc21,-1.21%
17,COCCNC(=O)CN(Cc1ccco1)C(=O)CCC(=O)Nc1nccs1,-7.71%
18,CCOC(=O)c1sc(NC(=O)CSc2nc(O)c(Cc3ccccc3)c(=O)[nH]2)nc1C,39.7% (active)
19,CC1CCN(S(=O)(=O)c2ccc3c(ccn3CC(=O)O)c2)CC1,-6.07%
20,COc1cc(NC(=O)CN2C(=O)NC(C)(c3ccc(OC(F)F)cc3)C2=O)cc(OC)c1OC (configuration not stated),-2.19%
21,CC1(C)C2CC=C(/C=N/NC(=O)c3ccc(Cl)cc3)C1C2 (configuration not stated),10.5%
22,Cc1cc(NC(=O)CSc2nc(=O)cc(N)n2-c2ccc(F)cc2)no1,-1.93%
23,O=C1NC(=O)C2C1C(c1ccc([N+](=O)[O-])cc1)=NN2Cc1ccccc1 (configuration not stated),-2.84%

row,Structure (SMILES),max response
1,Cc1nc(N2CCN(c3ccccn3)CC2)c2c(C)c(C(=O)Nc3ccc(F)c(Cl)c3)sc2n1,-3.16%
2,O=C(COC(=O)c1ccc2c(c1)OCCO2)NCc1ccccc1,10.5%
3,Cc1ccn2c(c1)nc(=O)c1cc(S(=O)(=O)N3CCC(C)CC3)ccc12,-3.62%
4,Cc1nc(-c2ccc(NC(=O)c3cccs3)cc2)cs1,23.7% (active)
5,O=C(O)c1ccc(N/N=C/c2ccc3ncccc3c2)cc1,40% (active)
6,NS(=O)(=O)c1cccc(NC(=O)CC23CC4CC(CC(Br)(C4)C2)C3)c1,-0.826%
7,Cn1c(CCc2ccccc2)nnc1SCC(N)=O,-1.26%
8,COc1cc2c(C(=O)N3CCN(C)CC3)c(CSc3ccccc3)n(C)c2cc1Br,-3.14%
9,COc1ccc(N2CCN(C(=O)/C(C#N)=C/c3ccccc3)CC2)cc1,14.2% (active)
10,C[C@H](NC(=O)[C@@H]1Cc2ccccc2CN1C(=O)OC(C)(C)C)C(=O)NC1CCCC1,0.878%
11,COCc1nnc(NC(=O)c2ccc3c(c2)OCO3)s1,45.3% (active)
12,O=C(O)/C=C/c1cn(Cc2ccccc2)nc1-c1cccs1,0.958%
13,CCOc1cc(/C=C2/C(=N)N3OC(C)=CC3=NC2=O)ccc1OC,4.64%
14,CC(=O)n1cc([C@H]2C=C(C(=O)N3CCOCC3)O[C@@H](OCc3ccc(CO)cc3)C2)c2ccccc21,-0.396%
15,CCOC(=O)c1c(CC(C)C)csc1/N=C/C1=C(O)CCCC1=O,-1.4%
16,CC(C)CC(=O)c1c[nH]c(C(=O)NCc2ccccc2)c1,-3.39%
17,COc1ccc(CCNC(=O)NS(=O)(=O)c2ccc(C)cc2)cc1OC,-2.33%
18,COC(C(=O)Nc1ccc(S(=O)(=O)Nc2ccc(C)c(C)c2)cc1)c1ccccc1 (configuration not stated),-1.18%
19,CCCOc1ccc(C2NC(=O)NC(c3ccccc3)=C2C(C)=O)cc1OCC (configuration not stated),-7.3%
20,O=C(OCc1ccc(Br)cc1)c1cccc(-c2nnc(-c3ccccc3)o2)c1,13.9%
21,CCC(C)Sc1nc2c(cnn2-c2ccc(F)cc2)c(=O)[nH]1 (configuration not stated),3.85%
22,Cc1ccc(Nc2cc(C)nc3c(C)ccc([N+](=O)[O-])c23)cc1,0.487%
23,COc1ccccc1C(=O)COC(=O)CNS(=O)(=O)c1ccc(NC(C)=O)cc1,3.07%

# From PubChem BioAssay AID2314 (National Center for Advancing Translational Sciences (NCATS), 2010)
